{
  "source": "PubChem BioAssay (EPA / NIEHS)",
  "note": "“And” between values parts separate entries of the source, which are not always exact repeats. Equal values may be shown once. Results filed as inconclusive are left out. The source made the active and inactive calls. Rule for the calls, unless noted: active = hit-call score of the fitted dose curve at least 0.9, where 1 is the maximum; inactive = score below 0.9.",
  "data": [
    {"biological_target": "Nucleoli Translocation, AR (gene 367) (UniProt P10275)", "sequence (P10275 whole entry, looked up)": "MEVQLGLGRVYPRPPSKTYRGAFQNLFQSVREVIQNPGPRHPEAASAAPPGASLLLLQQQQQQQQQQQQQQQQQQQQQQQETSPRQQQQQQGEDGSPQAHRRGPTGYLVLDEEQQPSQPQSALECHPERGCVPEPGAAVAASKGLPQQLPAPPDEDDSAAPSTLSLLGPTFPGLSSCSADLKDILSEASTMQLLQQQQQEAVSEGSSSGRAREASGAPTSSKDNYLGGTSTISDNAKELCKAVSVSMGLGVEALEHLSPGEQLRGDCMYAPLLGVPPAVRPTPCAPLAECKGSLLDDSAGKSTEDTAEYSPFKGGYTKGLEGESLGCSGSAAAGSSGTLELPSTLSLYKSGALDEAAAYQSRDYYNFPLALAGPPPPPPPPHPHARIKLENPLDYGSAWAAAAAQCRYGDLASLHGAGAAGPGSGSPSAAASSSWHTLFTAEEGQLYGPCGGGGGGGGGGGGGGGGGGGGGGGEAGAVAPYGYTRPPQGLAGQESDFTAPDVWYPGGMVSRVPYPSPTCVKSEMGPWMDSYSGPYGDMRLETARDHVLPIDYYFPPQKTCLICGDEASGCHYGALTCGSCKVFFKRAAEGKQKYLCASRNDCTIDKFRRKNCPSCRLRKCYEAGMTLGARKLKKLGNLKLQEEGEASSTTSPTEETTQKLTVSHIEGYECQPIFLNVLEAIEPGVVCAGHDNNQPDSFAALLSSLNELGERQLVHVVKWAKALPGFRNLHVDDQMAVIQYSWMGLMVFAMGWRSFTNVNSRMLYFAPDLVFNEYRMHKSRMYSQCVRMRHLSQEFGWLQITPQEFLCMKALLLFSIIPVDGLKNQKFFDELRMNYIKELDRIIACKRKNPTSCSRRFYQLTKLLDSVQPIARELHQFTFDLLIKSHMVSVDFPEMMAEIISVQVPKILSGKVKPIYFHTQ", "experiment": "UPITT_HCI_U2OS_AR_TIF2_Nucleoli_Agonist: University of Pittsburgh U2OS Androgen Receptor-Transcriptional Intermediary Factor 2 (AR-TIF2) Agonism High Content Imaging Assay for Nucleoli Translocation (AID 2283998; active = hit-call score of the fitted dose curve at least 0.9, where 1 is the maximum)", "conditions": "not given", "how_it_was_run": "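Readout is red (AR-RFP) fluorescence localized to nucleoli, measured by high-content imaging and analysed for increase relative to DMSO. Compound series spanned 0.195 to 50 uM final in 0.5% DMSO.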", "values": [
      {"smiles": "Nc1cccc2c(N)cccc12", "outcome": "inactive"},
      {"smiles": "OCCC(F)(F)C(F)(F)C(F)(F)C(F)(F)C(F)(F)C(F)(F)C(F)(F)C(F)(F)F", "outcome": "inactive"},
      {"smiles": "NC(=O)N1C(=O)C(C(=O)c2cc(Cl)cs2)c2cc(F)c(Cl)cc21", "note": "(stereo not given)", "outcome": "inactive"},
      {"smiles": "c1ccc2c(c1)ccc1ccccc12", "outcome": "inactive"},
      {"smiles": "COCC(C)OCC(C)O", "note": "(stereo not given)", "outcome": "inactive"},
      {"smiles": "CCC(=C(c1ccc(O)cc1)c1ccc(OCCN(C)C)cc1)c1ccccc1", "AC50": "22.5 µM (active)"},
      {"smiles": "Oc1cc2ccccc2c2ccccc12", "outcome": "inactive"},
      {"smiles": "Cc1oc(-c2ccccc2)nc1CCOc1ccc(C[C@H](Nc2ccccc2C(=O)c2ccccc2)C(=O)O)cc1", "outcome": "inactive"},
      {"smiles": "CCCCCCCCCCCCc1ccccc1S(=O)(=O)O", "AC50": "90.7 µM (active)"},
      {"smiles": "N#C[C@@H]1CC(F)(F)CN1C(=O)CNC1CC2CCC(C1)N2c1ncccn1", "note": "(stereo not given in full)", "outcome": "inactive"},
      {"smiles": "O=C(/C=C/c1ccc(O)cc1)CC(=O)/C=C/c1ccc(O)cc1", "outcome": "inactive"},
      {"smiles": "CC[C@H](c1ccc(O)cc1)[C@@H](CC)c1ccc(O)cc1", "AC50": "50 µM (active)"},
      {"smiles": "CCCOc1sc(C(=O)N2CCC(c3cc(CN)ccc3F)CC2)c(C)c1Br", "AC50": "7.93 µM (active)"},
      {"smiles": "CC(=O)CC(C)(C)O", "outcome": "inactive"}
    ]},
    {"biological_target": "Ratio of Nucleoli Translocation and Cytoplasm, AR (gene 367) (UniProt P10275)", "sequence (P10275 whole entry, looked up)": "as above", "experiment": "UPITT_HCI_U2OS_AR_TIF2_Nucleoli_Cytoplasm_Ratio_Antagonist: University of Pittsburgh U2OS Androgen Receptor-Transcriptional Intermediary Factor 2 (AR-TIF2) Antagonism High Content Imaging Assay for Ratio of Nucleoli Translocation and Cytoplasm (AID 2283999; active = hit-call score of the fitted dose curve at least 0.9, where 1 is the maximum;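 note: antagonists lower the DHT-driven ratio of nucleolar to cytoplasmic red signal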)", "conditions": "not given", "how_it_was_run": "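U2OS cells co-expressing RFP-tagged human AR and GFP-tagged TIF2, antagonist mode with DHT as baseline. Nucleolar-to-cytoplasmic red fluorescence ratio imaged by high-content microscopy; final compound 20 uM (0.2% DMSO) primary, 0.195–50 uM (0.5% DMSO) concentration-response.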", "values": [
      {"smiles": "Nc1cccc2c(N)cccc12", "outcome": "inactive"},
      {"smiles": "OCCC(F)(F)C(F)(F)C(F)(F)C(F)(F)C(F)(F)C(F)(F)C(F)(F)C(F)(F)F", "outcome": "inactive"},
      {"smiles": "NC(=O)N1C(=O)C(C(=O)c2cc(Cl)cs2)c2cc(F)c(Cl)cc21", "note": "(stereo not given)", "outcome": "inactive"},
      {"smiles": "c1ccc2c(c1)ccc1ccccc12", "outcome": "inactive"},
      {"smiles": "COCC(C)OCC(C)O", "note": "(stereo not given)", "outcome": "inactive"},
      {"smiles": "COc1cc(CCC(=O)CC(=O)CCc2ccc(O)c(OC)c2)ccc1O", "outcome": "inactive"},
      {"smiles": "CCC(=C(c1ccc(O)cc1)c1ccc(OCCN(C)C)cc1)c1ccccc1", "outcome": "inactive"},
      {"smiles": "Oc1cc2ccccc2c2ccccc12", "AC50": "3.08 µM (active)"},
      {"smiles": "CCCCC[C@H](O)CC(=O)CCc1ccc(O)c(OC)c1", "outcome": "inactive"},
      {"smiles": "Cc1oc(-c2ccccc2)nc1CCOc1ccc(C[C@H](Nc2ccccc2C(=O)c2ccccc2)C(=O)O)cc1", "outcome": "inactive"},
      {"smiles": "CCCCCCCCCCCCc1ccccc1S(=O)(=O)O", "outcome": "inactive"},
      {"smiles": "N#C[C@@H]1CC(F)(F)CN1C(=O)CNC1CC2CCC(C1)N2c1ncccn1", "note": "(stereo not given in full)", "outcome": "inactive"},
      {"smiles": "O=C(/C=C/c1ccc(O)cc1)CC(=O)/C=C/c1ccc(O)cc1", "outcome": "inactive"},
      {"smiles": "CC[C@H](c1ccc(O)cc1)[C@@H](CC)c1ccc(O)cc1", "outcome": "inactive"},
      {"smiles": "Cc1cc(CCN2CCN(c3nsc4ccccc34)CC2)cc2c1NC(=O)CC2(C)C", "outcome": "inactive"},
      {"smiles": "CCCOc1sc(C(=O)N2CCC(c3cc(CN)ccc3F)CC2)c(C)c1Br", "outcome": "inactive"},
      {"smiles": "CC(=O)CC(C)(C)O", "outcome": "inactive"}
    ]},
    {"system": "not listed separately", "experiment": "CCTE_Simmons_MITO_basal_resp_rate: CCTE's HepG2 Seahorse XF Respirometric Screening Assay at Basal Respiratory State, Simmons Lab (AID 2284001)", "conditions": "actives raise or lower the signal", "how_it_was_run": "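HepG2 cells were given test chemicals at 7 concentrations, 125 nM to 100 uM final, and oxygen consumption rate was read every 6 min (3 min mix, 3 min measure) over 72 min. Basal-phase OCR was fitted bidirectionally against DMSO.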", "values": [
      {"smiles": "O=[N+]([O-])c1ccc(O)cc1", "AC50": "66.5 µM (active) and 66 µM (active)"},
      {"smiles": "Nc1cccc2c(N)cccc12", "outcome": "inactive"},
      {"smiles": "CCc1nn(C2CCCCC2)c2cc(C3(C#N)CCC(C(=O)O)CC3)ccc12", "note": "(stereo not given)", "AC50": "15.6 µM (active)"},
      {"smiles": "NC(=O)N1C(=O)C(C(=O)c2cc(Cl)cs2)c2cc(F)c(Cl)cc21", "note": "(stereo not given)", "AC50": "5.91 µM (active)"},
      {"smiles": "CN1CCN(c2ccccc2/C=C2\\SCCN(c3ccc(Cl)c(Cl)c3)C2=O)CC1", "outcome": "inactive"},
      {"smiles": "Oc1cc2ccccc2c2ccccc12", "AC50": "28.6 µM (active)"},
      {"smiles": "OC1CCC(C2CCCCC2)CC1", "note": "(stereo not given)", "AC50": "50 µM (active)"},
      {"smiles": "CCCCCCCCCCCCN1CCCC1=O", "AC50": "31.4 µM (active)"},
      {"smiles": "CCCOC(=O)c1ccc(O)cc1", "AC50": "35.8 µM (active)"},
      {"smiles": "O=C(O)Cc1cc(I)c(Oc2cc(I)c(O)c(I)c2)c(I)c1", "outcome": "inactive"},
      {"smiles": "CC[C@H](c1ccc(O)cc1)[C@@H](CC)c1ccc(O)cc1", "AC50": "20.8 µM (active)"},
      {"smiles": "NC(=O)N(O)[C@@H]1C=C[C@H](Oc2cccc(Oc3ccc(F)cc3)c2)C1", "AC50": "22.1 µM (active)"},
      {"smiles": "Cc1cc(CCN2CCN(c3nsc4ccccc34)CC2)cc2c1NC(=O)CC2(C)C", "AC50": "12.2 µM (active)"}
    ]},
    {"system": "not listed separately", "experiment": "CCTE_Simmons_MITO_max_resp_rate: CCTE's HepG2 Seahorse XF Respirometric Screening Assay at Maximal Respiratory State [uncoupled], Simmons Lab (AID 2284002)", "conditions": "actives raise or lower the signal", "how_it_was_run": "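Read-out is oxygen consumption rate at maximal respiration, taken after FCCP uncoupling of compound-treated HepG2 cells. Seven final concentrations from 125 nM to 100 uM were tested, each in three biological replicates.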", "values": [
      {"smiles": "O=[N+]([O-])c1ccc(O)cc1", "outcome": "inactive"},
      {"smiles": "Nc1cccc2c(N)cccc12", "outcome": "inactive"},
      {"smiles": "CCc1nn(C2CCCCC2)c2cc(C3(C#N)CCC(C(=O)O)CC3)ccc12", "note": "(stereo not given)", "AC50": "25 µM (active)"},
      {"smiles": "NC(=O)N1C(=O)C(C(=O)c2cc(Cl)cs2)c2cc(F)c(Cl)cc21", "note": "(stereo not given)", "AC50": "17.7 µM (active)"},
      {"smiles": "CN1CCN(c2ccccc2/C=C2\\SCCN(c3ccc(Cl)c(Cl)c3)C2=O)CC1", "outcome": "inactive"},
      {"smiles": "Oc1cc2ccccc2c2ccccc12", "outcome": "inactive"},
      {"smiles": "OC1CCC(C2CCCCC2)CC1", "note": "(stereo not given)", "outcome": "inactive"},
      {"smiles": "CCCCCCCCCCCCN1CCCC1=O", "AC50": "34.8 µM (active)"},
      {"smiles": "CCCOC(=O)c1ccc(O)cc1", "outcome": "inactive"},
      {"smiles": "O=C(O)Cc1cc(I)c(Oc2cc(I)c(O)c(I)c2)c(I)c1", "outcome": "inactive"},
      {"smiles": "CC[C@H](c1ccc(O)cc1)[C@@H](CC)c1ccc(O)cc1", "AC50": "30 µM (active)"},
      {"smiles": "NC(=O)N(O)[C@@H]1C=C[C@H](Oc2cccc(Oc3ccc(F)cc3)c2)C1", "AC50": "32.4 µM (active)"},
      {"smiles": "Cc1cc(CCN2CCN(c3nsc4ccccc34)CC2)cc2c1NC(=O)CC2(C)C", "AC50": "17 µM (active)"}
    ]},
    {"system": "not listed separately", "experiment": "CCTE_Simmons_MITO_inhib_resp_rate: CCTE's HepG2 Seahorse XF Respirometric Screening Assay at Inhibited Respiratory State [full ETC block], Simmons Lab (AID 2284006)", "conditions": "actives raise or lower the signal", "how_it_was_run": "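HepG2 oxygen consumption was measured by Seahorse XF after compound, FCCP, then rotenone/antimycin A injections. Seven concentrations from 125 nM to 100 uM (final) were tested, with 6-min kinetic reads over 72 minutes. Inhibited-state OCR was fitted bidirectionally against DMSO.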", "values": [
      {"smiles": "O=[N+]([O-])c1ccc(O)cc1", "outcome": "inactive"},
      {"smiles": "Nc1cccc2c(N)cccc12", "AC50": "39.8 µM (active)"},
      {"smiles": "CCc1nn(C2CCCCC2)c2cc(C3(C#N)CCC(C(=O)O)CC3)ccc12", "note": "(stereo not given)", "outcome": "inactive"},
      {"smiles": "NC(=O)N1C(=O)C(C(=O)c2cc(Cl)cs2)c2cc(F)c(Cl)cc21", "note": "(stereo not given)", "outcome": "inactive"},
      {"smiles": "CN1CCN(c2ccccc2/C=C2\\SCCN(c3ccc(Cl)c(Cl)c3)C2=O)CC1", "outcome": "inactive"},
      {"smiles": "Oc1cc2ccccc2c2ccccc12", "AC50": "11.1 µM (active)"},
      {"smiles": "OC1CCC(C2CCCCC2)CC1", "note": "(stereo not given)", "outcome": "inactive"},
      {"smiles": "CCCCCCCCCCCCN1CCCC1=O", "outcome": "inactive"},
      {"smiles": "CCCOC(=O)c1ccc(O)cc1", "outcome": "inactive"},
      {"smiles": "O=C(O)Cc1cc(I)c(Oc2cc(I)c(O)c(I)c2)c(I)c1", "outcome": "inactive"},
      {"smiles": "CC[C@H](c1ccc(O)cc1)[C@@H](CC)c1ccc(O)cc1", "AC50": "40.4 µM (active)"},
      {"smiles": "NC(=O)N(O)[C@@H]1C=C[C@H](Oc2cccc(Oc3ccc(F)cc3)c2)C1", "outcome": "inactive"},
      {"smiles": "Cc1cc(CCN2CCN(c3nsc4ccccc34)CC2)cc2c1NC(=O)CC2(C)C", "outcome": "inactive"}
    ]}
  ]
}
